# Legend:
# DLK = test system: T1, DLK
# T1 construct: gene MAP3K12
# CTK = test system: T2, CTK
# T2 construct: gene MATK
# DCAMKL1 = test system: T3, DCAMKL1
# T3 construct: gene DCLK1
# DCAMKL3 = test system: T4, DCAMKL3
# T4 construct: gene DCLK3
# 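Also: kd values determined as follow-up on hits from a single-replicate KINOMEscan panel screen.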
compound,measurement,setting,value
Nc1nccc2scc(-c3ccc4c(c3)CCN4C(=O)Cc3cc(F)ccc3F)c12 [GSK2587663],Kd,CLK3,> 10 µM
COc1ccc(NC(=O)Nc2ccc(C)c(-c3ccc(C(=O)Nc4ccncc4)cc3)c2)cc1 [GSK1398475],Kd,CSF1R,1800 nM
same,Kd,DDR1,860 nM
CSc1nn2c(=O)cc(N3CCOCC3)nc2n1Cc1cccc(Cl)c1Cl [GSK2347225],Kd,CLK3,> 10 µM
same,Kd,CSNK1E,> 10000 nM
same,Kd,DLK,> 10 µM
Cc1ccc(NC(=O)c2cccc(C#N)c2)cc1-c1ccc(C(=O)Nc2ccncc2)cc1 [GSK1398463],Kd,CSF1R,780 nM
same,Kd,DDR1,22 nM
same,Kd,DDR2,140 nM
COc1ccc(NC(=O)c2ccc(-c3cc(-c4nnc(C)o4)ccc3C)cc2)cc1 [GW595885],Kd,CLK3,> 10 µM
CNc1nccc(-c2c(-c3ccc(F)cc3)ncn2C2CCN(C)CC2)n1 [SB-222903],Kd,CSNK1A1,24 nM
same,Kd,CSNK1D,5.7 nM
same,Kd,CSNK1E,17 nM
CCc1nc(-c2cccc(C)c2)c(-c2ccnc(NC(=O)c3ccccc3)c2)s1,Kd,CSNK1A1,1400 nM
same,Kd,CSNK1D,690 nM
same,Kd,CSNK1E,880 nM
c1ccc(-c2ccc3c(-c4ccnc(Nc5ccc6c(c5)OCCO6)n4)cnn3n2)cc1 [GW818941],Kd,CSK,> 10 µM
Nc1nc(-c2cccnc2)c(-c2ccnc3ccccc23)s1 [GW684083],Kd,CLK3,> 10 µM
CN1CCC(n2cnc(-c3ccc(F)cc3)c2-c2ccnc(NC3CCNCC3)n2)CC1 [SB-229482],Kd,CSNK1A1,160 nM
same,Kd,CSNK1D,89 nM
same,Kd,CSNK1E,210 nM
Fc1cccc(COc2ccc(Nc3ncnc4sc(-c5ccc[nH]5)cc34)cc2Cl)c1 [GW707818],Kd,CLK4,> 10 µM
COc1cc2c(Nc3cccc(NC(=O)c4ccccc4)c3)ncnc2cc1OCCCN1CCOCC1 [GSK223810],Kd,CSF1R,420 nM
CSc1ccc(NC2=C(c3ccccc3Cl)C(=O)NC2=O)cc1 [SB-342411],Kd,CLK2,460 nM
CN1c2ccc(-c3ccc(C(=O)NCCO)cc3)cc2-c2[nH]ncc2S1(=O)=O,Kd,CLK2,700 nM
O=C(NCCCN1CCCC1=O)c1cnc(NCc2cc(Cl)ccc2Cl)nc1NC1CCNCC1,Kd,CSF1R,> 10000 nM
same,Kd,CSNK1E,230 nM
COc1ccc(Nc2nccc(N3CCC(NC(=O)Nc4ccc5c(c4)OCO5)C3)n2)cc1 (centres unmarked) [GSK1379745],Kd,CSNK1D,> 10000 nM
Cc1ccc(C)c(NC(=O)NCCNc2ccnc(Nc3ccc(F)cc3)n2)c1 [GSK1379878],Kd,CSK,> 10 µM
Nc1nc(-c2ccccn2)c(-c2ccnc3ccccc23)s1 [GW548057],Kd,CSNK1A1,1200 nM
same,Kd,CSNK1D,1800 nM
Fc1ccc(-c2ncn(CCCNCc3ccccc3)c2-c2ccncc2)cc1,Kd,CSNK1A1,210 nM
same,Kd,CSNK1D,47 nM
same,Kd,CSNK1E,130 nM
Cn1ccc2ncnc(Oc3ccc(NC(=O)Nc4cccnc4)c(Cl)c3)c21,Kd,CSF1R,290 nM
same,Kd,DDR1,57 nM
same,Kd,DDR2,76 nM
CC(C)N1CCC(n2cnc(-c3ccc(F)cc3)c2-c2ccnc(N)n2)CC1 [SB-223132],Kd,CSNK1A1,59 nM
same,Kd,CSNK1D,39 nM
same,Kd,CSNK1E,230 nM
FC(F)(F)c1cc(Nc2nccc(-c3c(-c4ccc(Cl)cc4)nn4ncccc34)n2)ccc1Cl [GW829351],Kd,CSNK1D,2200 nM
COC(=O)c1c(-c2ccccc2)c2cc(Cl)ccc2c(=O)n1Cc1ccc(S(C)(=O)=O)cc1,Kd,CSNK1G1,> 10 µM
O=C(Nc1ccccc1F)NC1CCN(c2ccnc(Nc3ccc(F)cc3)n2)C1 (centres unmarked) [GSK1379722],Kd,CSNK1G2,> 10 µM
Nc1nc(-c2ccc3c(N)n[nH]c3c2)cc(N2CCC[C@@H](C(=O)Nc3ccccc3)C2)n1.O=C(O)C(F)(F)F.O=C(O)C(F)(F)F [GSK2288359],Kd,CSNK1G2,> 10 µM
Cc1cccc(-c2nc(Nc3ccc4[nH]nnc4c3)c3ccccc3n2)n1 [GW867587],Kd,CSNK2A1,770 nM
O=C(Nc1ccccc1)Nc1ccc(Oc2ccc3nccn3n2)cc1,Kd,CTK,> 10 µM
same,Kd,DDR2,3 nM
COC(=O)c1cccc(NC(=O)NCCNc2ccnc(Nc3ccc(F)cc3)n2)c1 [GSK1379883],Kd,DCAMKL1,> 10 µM
C[C@@H]1CCN(C(=O)CO)C[C@@H]1N(C)c1ncnc2[nH]ccc12,Kd,DCAMKL3,240 nM
Clc1ccc(-c2cc(-c3c[nH]nc3-c3ccccn3)ccn2)cc1 [GW681251],Kd,DLK,> 10 µM
